The sample as a whole holds a higher share of hits than the screen did.
Lassa entry inh: Lassa virus entry inhibition; Lassa virus pseudotype entry inhibition, cell reporter; Potency, µM (doses to about 37.9 µM), for the others: top-dose activity change, negative = inhibition, actives largely listed as inhibitors; 300,000 tested, 1.2% active; calls by dose curve; tested in HEK293 cells; note: potency is the fitted concentration of half-maximal effect; % is set by controls: 0 for no effect and ±100 for the full control effect; nearly all actives have a fitted effect of over 50% in size
CHX counter: counter-screen for Shiga toxin inhibitors: cycloheximide protein synthesis inhibition. 300,000 tested, 12% active. cell reporter, cycloheximide protein synthesis inhibition counterscreen. max response, %; in the data active = max response mostly above about 13%, no sharp cut-off; inactive = mostly below about 14%; note: read at 38.3 µM for the half of the compounds with a filed dose; 0% is about no effect
Marburg entry inh: Marburg virus entry inhibition. Marburg virus pseudotyped entry inhibition, cell reporter. Potency, µM (doses to about 37.8 µM), inactives show top-dose activity change, negative = inhibition, usual class: inhibitors. 300,000 tested, 1.8% active; calls by dose curve; tested in HEK293 cells; note: potency is the fitted concentration of half-maximal effect; % is set by controls: 0 for no effect and ±100 for the full control effect
Vaccinia Venus: inhibitors of vaccinia virus (Venus reporter). Vaccinia virus Venus reporter expression, fluorescence. Potency, µM (series often up to 36.5 µM), for inactives: at the top dose activity change, negative = inhibition, most hits filed as inhibitors. 330,000 tested, 0.46% active; calls by dose curve; tested in A549 cells; note: potency is the fitted concentration of half-maximal effect; % is set by controls: 0 for no effect and ±100 for the full control effect; nearly all actives have a fitted effect of over 30% in size
VACV mCherry inh: inhibitors of vaccinia virus infection (mCherry reporter signal); AID 720579; Potency, µM (doses to about 36.5 µM), for the others: at the highest dose activity change, negative = inhibition, most hits filed as inhibitors; 310,000 tested, 0.63% active; Vaccinia virus mCherry reporter infection, fluorescence; calls by dose curve; tested in A549 cells; note: potency is the fitted concentration of half-maximal effect; % is set by controls: 0 for no effect and ±100 for the full control effect; nearly all actives have a fitted effect of over 35% in size
Shiga toxin inh: Shiga toxin inhibition; Vero cells, Shiga toxin protein synthesis inhibition reporter; inhibition, % at 38.7 µM; 290,000 tested, 9.2% active; in the data active = inhibition mostly above about 28%, no sharp cut-off; inactive = mostly below about 43%; note: 0% is about no effect
Active calls of the source: *; i = inactive; ? = inconclusive; . = no result shown; [ ] = dose if it differs, or a comment.

SMILES	Lassa entry inh	CHX counter	Marburg entry inh	Vaccinia Venus	VACV mCherry inh	Shiga toxin inh
COc1cc(NC(=O)C/C(C)=N/NC(=O)C2CCCCC2)c(OC)cc1Cl	-1%[46.1 µM]	-1	?	-2%	-24%	7
N#C/C(=C\c1ccc(-c2cccc(Cl)c2)o1)C(=O)Nc1cccc(C(F)(F)F)c1	22%[46.1 µM]	.	.	-22%	-21%	.
COc1cc(NC(=O)N2CCC(CN3CCOCC3)CC2)cc(OC)c1OC	-10%[46.1 µM]	.	.	-13%	-10%	.
CCOC(=O)c1cccc(NC(=O)Nc2ccc(OCC)cc2)c1	?	39*	?	.	.	108*
CC(C)(C)c1cc(C(=O)N/N=C/c2ccco2)n[nH]1	24%	33*	5%	-8%	-17%	43
CCC1CN(CC(=O)NCc2ccc3c(c2)OCO3)Cc2ccc(Cl)cc2O1 (centres undefined)	.	.	.	-6%	-12%	.
CNS(=O)(=O)c1cc(NC(=O)c2cncn2-c2ccccc2)ccc1C	14%[46.1 µM]	-8	?	1%	-12%	11
COc1ccc(C(=O)C2CCCN(Cc3cnc(C)s3)C2)cc1OC (centres undefined)	8%	-1	1%[46.1 µM]	-11%	-13%	-13
Cn1c(=O)[nH]c(=O)c2c1nc(Sc1nc3ccccc3s1)n2Cc1ccccc1	-6%	13	?	4µM*	.	35
O=C(Nc1ccc(N2CCOCC2)c(Cl)c1)c1ccc([N+](=O)[O-])o1	.	19*	.	?	?	17
COc1ccc(N2CCN(C(=O)NC(=O)c3ccccc3)CC2)cc1	-7%[46.1 µM]	-3	19%[46.1 µM]	-26%	-10%	-15
Cc1ccc(NC(=S)NCC2CCCO2)cc1 (centres undefined)	?	26	?	?	.	43
c1ccc(CNc2ncnc3nc(N4CCOCC4)[nH]c23)cc1	.	.	.	-19%	-11%	.
COCc1cccc(NC(=O)CCc2ccccc2)c1	16%[46.1 µM]	18*	4%[46.1 µM]	-6%	i	49*
Cc1ccc(NC(=O)c2ccc(OC(F)F)cc2)cc1S(=O)(=O)N(C)C	-22%	29*	?	-21%	?	0
CCOC(=O)C1(Cc2ccccc2C)CCCN(C(=O)c2ccccn2)C1 (centres undefined)	3%[46.1 µM]	40*	-7%[46.1 µM]	-13%	-3%	71*
CCN(CC)c1ccc(NC(=S)NCC2CCCO2)cc1 (centres undefined)	-22%[46.1 µM]	28*	?	-7%	?	101*
O=C(c1cc(-c2ccc(Cl)c(Cl)c2)on1)N1CCCCC1	1%	40*	?	0%	-10%	120*
O=C(NCc1ccccn1)C1(C(F)(F)F)C/C(=C\Cc2ccccc2)CCCO1 (centres undefined)	.	17	.	.	.	2
CC1(C)NC(=O)N(CCOCCOc2ccc3ccccc3c2Br)C1=O	20%	37*	20%	.	.	44
O=C(NCCCc1ccccc1)c1ccc(Br)o1	18%	31*	?	.	.	53
CCOc1cc(CNCCc2c[nH]c3ccccc23)cc(Cl)c1OCC	-19%	-4	?	11µM*	?	-14
Cc1ccc(NC(=O)Nc2nc3ccccc3s2)cc1NC(=O)Nc1nc2ccccc2s1	.	16	.	?	-23%	76
Cc1cccc(NS(=O)(=O)c2ccc3c(c2)CC(C)N3C(=O)C2CCC2)c1C (centres undefined)	?	.	.	-9%	-24%	.
O=C(c1ccc2c(c1)N(Cc1ccc(Cl)cc1)C(=O)c1ccccc1S2(=O)=O)N1CCC(Cc2ccccc2)CC1	?	.	?	-10%	-5%	.
SMILES	Lassa entry inh	CHX counter	Marburg entry inh	Vaccinia Venus	VACV mCherry inh	Shiga toxin inh
c1ccc2nc(OCCN3CC3)ccc2c1	?	0	?	?	?	11
COc1cccc(NC(=O)c2ncc(Cl)c(Cl)c2Cl)c1	?	32*	-27%	-9%	-9%	63*
S=C(Nc1ccc(Cl)c(Cl)c1)NC1CCN(Cc2ccccc2)CC1	?	-7	?	14µM*	.	-7
Cn1c(=NC(=O)COc2ccccc2)sc2cccc(F)c21	.	14	.	.	.	-10
O=C1NC(=O)C(=Cc2ccc3ccccc3c2)C(=O)N1	.	-3	.	-6%	-6%	-6
O=C(c1cc(-c2cccs2)nc2ccccc12)N1CCN(c2ccccc2O)CC1	?	19*	?	-19%	-23%	91
Cc1cc(OCC(=O)N2CCCCCC2)ccc1[N+](=O)[O-]	6%	43*	?	-22%	-7%	17
CCC(C)NC(=O)c1oc2ccc(S(=O)(=O)N3CCC4(CC3)OCCO4)cc2c1C (centres undefined)	.	-3	10%[46.1 µM]	-4%	3%	4
O=S(=O)(C=C(c1ccccc1)c1ccccc1)c1ccccc1	?	6	-16%[46.1 µM]	-11%	.	0
COc1ccc(S(=O)(=O)N(CC(=O)N2CCN(c3ccccc3)CC2)c2ccccc2)cc1	?	1	0%	.	.	6
Cc1cc(C(=O)CN2CCCC(C)C2)c(C)n1-c1ccc(F)cc1 (centres undefined)	4%	50*	3%	-9%	-18%	53*
CCOCCCNC(=O)C(c1ccc(C)cc1)N(Cc1cccs1)C(=O)c1ccccc1O (centres undefined)	11µM*	1	?	-19%	-12%	-15
COc1ccc(Sc2ccc(/C=C3\C(=O)NN(c4ccccc4)C3=O)o2)cc1	0%	-2	?	3%	i	-16
Cc1sc(N/N=C/C=C/c2ccccc2)nc1-c1ccccc1	?	-6	11%	?	3.5µM*	-7
COc1ccc(Cn2nnnc2C(c2cc3cc(C)ccc3[nH]c2=O)N2CCOCC2)cc1 (centres undefined)	3%	-2	8%	.	.	-3
COc1ccccc1N1CCN(C(=O)C2CCCN(S(=O)(=O)c3ccc4c(c3)CCCN4C(C)=O)C2)CC1 (centres undefined)	?	2	11µM*	-13%	-25%	-18
Cn1c(=O)c2c(ncn2CCC(=O)N/N=C/c2cccnc2)n(C)c1=O	-4%	-1	10%	4%	-10%	25
CCc1nc(C)c(C(=O)N2CCCC(C(=O)Nc3cccc(-c4cccc(C)c4)c3)C2)o1 (centres undefined)	?	54*	?	-18%	-26%	87*
CCN(c1ccc(C(O)(C(=O)OC)C(F)(F)F)cc1)S(=O)(=O)c1ccccc1 (centres undefined)	?	-2	1%	-22%	0%	-9
CCc1ccc(NC(=O)CCn2c(-c3ccc(OC)cc3)cc(C(C)=O)c2C)cc1	-9%[46.1 µM]	.	.	-10%	-18%	.
COc1c(C(=O)Nc2ccc(Cc3ccncc3)cc2)ccc2ccccc12	?	20*	?	?	-24%	96*
COc1ccc(/C=N\Nc2ccc([N+](=O)[O-])cc2)c(C(=O)O)c1OC	.	-2	.	.	.	-5
O=C(Nc1ccc(Cl)cc1)Nc1csc([N+](=O)[O-])c1	?	30*	?	?	?	100*
C=C1C(C)(C)[C@@H]2CC[C@]1(C(=O)Nc1nccs1)C2	.	.	-9%	.	.	.
COc1ccc(NCc2cccn2-c2nnc(N3CCCCCC3)s2)cc1	24%[46.1 µM]	.	.	-1%	0%	.
COc1ccccc1CNC(=O)COC(=O)Cc1c[nH]c2ccccc12	-2%	.	19%	-14%	-13%	.
N#Cc1c(N)nc(N2CCCC2)c(C#N)c1-c1ccc(Cl)cc1	?	-1	-6%	.	.	-6
COc1ncc(-c2ccc3c(c2)S(=O)(=O)c2cccc(C(=O)O)c2C3=O)cn1	.	.	.	-3%	i	.
O=C(CO)N/N=C/c1ccc(Cl)cc1	24%[14.3 µM]	0	2%	-9%	-8%	-14

Source: PubChem BioAssay
